Measurements taken from the supplement of paper PMC10849652.
The full data set covers some 8,800 targets. This sample favours those with a hit. About 0.5% of all pairs of compound and target were hits.

Columns and labels:
Test in all cases: log2 fold change, soluble protein after heating vs DMSO (PISA); higher = thermal stabilisation; K562 lysate, 10 uM; active = over 0.2 and 3.5 SD of the protein, either way, in both replicates (recomputed)
[1] = compound: CN1CC[C@H](c2c(O)cc(O)c3c(=O)cc(-c4ccccc4Cl)oc23)[C@H](O)C1 [alvocidib]
Procedure, shortened: (§1)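 Dounce homogenisation of K562 pellets in PBS pH 7.4 with 1 mM MgCl2 produced a crude extract, used at 1 mg/mL protein. Exposure to 10 μM compound lasted 30 min, and aliquots were then heated for 3 min across 48°C-58°C, pooled and brought to 0.5% NP-40 at 4°C. The supernatant after 21,000xg for 90 min was quantified by TMTpro 16plex LC-MS/MS with channel sums equalised. Duplicate values are given as log-two fold change in thermal stability relative to solvent controls.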

[2] = compound: CN1CCc2c(c3ccccc3n2Cc2ccc(C(=O)NO)cc2)C1 [Tubastatin A]
Procedure, shortened: as §1

[3] = compound: CNC(=O)C1=CC=CC=C1NC2=NC(=NC=C2Cl)NC3=C(C=C(C=C3)N4CCOCC4)OC
Procedure, shortened: as §1

[4] = compound: CNC(=O)c1ccc(Nc2ncc(C(F)(F)F)c(NCc3nccnc3N(C)S(C)(=O)=O)n2)cc1 [defactinib]
Procedure, shortened: as §1

[5] = compound: CNc1nc(-c2ccc3c(N)n[nH]c3c2)cc(N2C[C@@H](C(=O)NC3CCCCC3)CC[C@H]2C)n1
Procedure, shortened: as §1

[6] = compound: COC(=O)N[C@@H](C)CNc1nccc(-c2cn(C(C)C)nc2-c2cc(Cl)cc(NS(C)(=O)=O)c2F)n1 [encorafenib]
Procedure, shortened: as §1

[7] = compound: COC(=O)[C@H](CCSC)NC(=O)C1=C(C=C(C=C1)NC[C@H](CS)N)C2=CC=CC=C2
Procedure, shortened: as §1

[8] = compound: COc1cc(Nc2ncc3c(n2)-c2ccc(Cl)cc2C(c2c(F)cccc2OC)=NC3)ccc1C(=O)O [alisertib]
Procedure, shortened: as §1

[9] = compound: COc1cc2nc(-c3cc(F)ccc3O)nc(N[C@@H]3CNC[C@H]3C(C)(C)O)c2cc1OC
Procedure, shortened: as §1

[10] = compound: COc1cc2ncnc(Nc3ccc(F)c(Cl)c3)c2cc1OCCCN1CCOCC1 [gefitinib]
Procedure, shortened: as §1

[11] = compound: CS(=O)(=O)CCNCc1ccc(-c2ccc3ncnc(Nc4ccc(OCc5cccc(F)c5)c(Cl)c4)c3c2)o1 [lapatinib]
Procedure, shortened: as §1

[12] = compound: CS(=O)(=O)N1CCN(Cc2cc3nc(-c4cccc5[nH]ncc45)nc(N4CCOCC4)c3s2)CC1 [pictilisib]
Procedure, shortened: as §1

[13] = compound: C[C@@H](Oc1cc(-c2cnn(C3CCNCC3)c2)cnc1N)c1c(Cl)ccc(F)c1Cl [crizotinib]
Procedure, shortened: as §1

[14] = compound: C[C@H](C1=CC=C(C=C1)C(=O)NC2=C3C=CNC3=NC=C2)N
Procedure, shortened: as §1

[15] = compound: C[C@H](Nc1ncnc2nc[nH]c12)c1cc2cccc(Cl)c2c(=O)n1-c1ccccc1 [duvelisib]
Procedure, shortened: as §1

[16] = compound: Cc1cc(Nc2cc(CN3CCOCC3)c3nc(C)c(Cc4ccc(Cl)cc4F)n3n2)n[nH]1 [gandotinib]
Procedure, shortened: as §1

[17] = compound: Cc1cc(Nc2cc(N3CCN(C)CC3)nc(Sc3ccc(NC(=O)C4CC4)cc3)n2)n[nH]1 [tozasertib]
Procedure, shortened: as §1

[18] = compound: Cc1ccc(-n2nc(C(C)(C)C)cc2NC(=O)Nc2ccc(OCCN3CCOCC3)c3ccccc23)cc1 [doramapimod]
Procedure, shortened: as §1

[19] = compound: Cc1ccc(NC(=O)c2ccc(CN3CC[C@H](N(C)C)C3)c(C(F)(F)F)c2)cc1Nc1nccc(-c2cncnc2)n1 [bafetinib]
Procedure, shortened: as §1

[20] = compound: Cc1cccc(CC(=O)N2CCc3c2ccc(-c2cn(C)c4ncnc(N)c24)c3F)n1
Procedure, shortened: as §1

Measured: log2 fold change

STK4 (UniProt Q13043)
UniProt Q13043, sequence (Q13043 whole entry, looked up): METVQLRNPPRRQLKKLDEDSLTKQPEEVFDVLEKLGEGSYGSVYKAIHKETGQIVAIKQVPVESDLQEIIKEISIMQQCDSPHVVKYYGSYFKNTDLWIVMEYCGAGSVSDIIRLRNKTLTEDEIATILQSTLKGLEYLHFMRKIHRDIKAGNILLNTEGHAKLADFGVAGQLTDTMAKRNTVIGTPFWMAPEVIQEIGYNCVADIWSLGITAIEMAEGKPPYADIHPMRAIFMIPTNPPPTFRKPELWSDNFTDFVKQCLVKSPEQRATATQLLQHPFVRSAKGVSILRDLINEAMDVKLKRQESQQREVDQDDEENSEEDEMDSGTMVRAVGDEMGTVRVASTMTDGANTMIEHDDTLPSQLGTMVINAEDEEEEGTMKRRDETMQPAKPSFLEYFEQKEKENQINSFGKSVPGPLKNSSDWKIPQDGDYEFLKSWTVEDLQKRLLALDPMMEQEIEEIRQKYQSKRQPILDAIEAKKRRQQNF
inactive: [1] 0.011 | [2] -0.095 | [3] 0.365 | [4] 0.231 | [5] 0 | [6] -0.073 | [7] -0.055 | [8] 0.051 | [9] 0.257 | [10] 0.002 | [11] -0.029 | [12] -0.025 | [13] 0.382 | [14] -0.104 | [15] 0.004 | [17] 0.27 | [18] -0.027 | [19] -0.053 | [20] 0.062
active: [16] 0.504

SULT1A1 (UniProt P50225)
inactive: [1] 0.031 | [2] -0.043 | [3] 0.018 | [4] -0.11 | [5] 0.06 | [6] 0.026 | [7] 0.017 | [8] 0.036 | [9] -0.005 | [10] -0.011 | [11] 0.023 | [12] -0.052 | [13] -0.074 | [14] -0.014 | [15] -0.009 | [16] -0.023 | [17] -0.002 | [18] -0.037 | [19] -0.025 | [20] 0.046

SYF2 (UniProt O95926)
UniProt O95926, sequence (O95926 whole entry, looked up): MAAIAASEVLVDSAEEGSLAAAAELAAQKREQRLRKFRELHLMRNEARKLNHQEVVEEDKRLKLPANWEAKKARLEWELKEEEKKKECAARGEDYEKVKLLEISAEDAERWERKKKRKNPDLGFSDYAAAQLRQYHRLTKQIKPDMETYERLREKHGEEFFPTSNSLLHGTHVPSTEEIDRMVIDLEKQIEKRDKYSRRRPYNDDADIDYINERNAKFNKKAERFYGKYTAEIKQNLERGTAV
inactive: [1] 0.004 | [2] 0.039 | [3] 0.103 | [4] -0.034 | [5] 0.049 | [6] 0.038 | [7] 0.033 | [8] 0.018 | [9] 0.058 | [10] 0.038 | [11] 0.026 | [12] 0.003 | [13] -0.008 | [14] -0.023 | [15] -0.144 | [16] 0.055 | [17] -0.066 | [18] 0.04 | [19] -0.026 | [20] -0.016

SNAP23 (UniProt O00161)
UniProt O00161, sequence (O00161 whole entry, looked up): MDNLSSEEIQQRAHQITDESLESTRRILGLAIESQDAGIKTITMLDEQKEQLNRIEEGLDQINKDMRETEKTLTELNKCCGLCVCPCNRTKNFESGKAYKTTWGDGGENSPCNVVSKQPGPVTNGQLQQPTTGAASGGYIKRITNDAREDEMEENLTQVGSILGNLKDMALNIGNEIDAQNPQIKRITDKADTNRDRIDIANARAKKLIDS
inactive: [1] 0.035 | [2] 0.015 | [3] -0.027 | [4] -0.002 | [5] -0.01 | [6] 0 | [7] -0.033 | [8] -0.015 | [9] 0.005 | [10] 0.02 | [11] 0.005 | [12] -0.035 | [13] 0.067 | [14] 0.034 | [15] -0.004 | [16] 0.007 | [17] 0.005 | [18] 0.002 | [19] 0.059 | [20] -0.05

SLC25A32 (UniProt Q9H2D1)
UniProt Q9H2D1, sequence (Q9H2D1 whole entry, looked up): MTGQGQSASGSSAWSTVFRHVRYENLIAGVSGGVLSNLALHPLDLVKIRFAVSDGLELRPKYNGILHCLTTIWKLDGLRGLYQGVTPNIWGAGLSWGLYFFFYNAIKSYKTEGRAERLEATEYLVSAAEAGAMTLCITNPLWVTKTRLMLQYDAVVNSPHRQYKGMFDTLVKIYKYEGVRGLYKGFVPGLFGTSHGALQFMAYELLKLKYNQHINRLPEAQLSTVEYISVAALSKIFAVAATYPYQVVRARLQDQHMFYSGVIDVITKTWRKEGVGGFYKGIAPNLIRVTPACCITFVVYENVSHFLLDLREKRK
inactive: [1] -0.05 | [2] 0.037 | [3] -0.01 | [4] 0.03 | [5] 0.052 | [6] 0.04 | [7] 0.01 | [8] 0.036 | [9] 0.001 | [10] -0.033 | [11] -0.032 | [12] -0.005 | [13] -0.017 | [14] -0.151 | [15] -0.014 | [16] 0.098 | [17] -0.038 | [18] -0.019 | [19] -0.022 | [20] 0.1

SYNE2 isoform 2 (UniProt Q8WXH0)
active: [14] -0.93
inactive: [1] -0.415 | [2] 0.143 | [3] -0.117 | [4] -0.139 | [5] -0.003 | [6] -0.036 | [7] 0.004 | [8] 0.037 | [9] 0.034 | [10] -0.059 | [11] -0.082 | [12] -0.103 | [13] 0.058 | [15] 0.073 | [16] 0.296 | [17] -0.003 | [18] 0.183 | [19] -0.194 | [20] 0.397

STAT2 (UniProt P52630)
UniProt P52630, sequence (P52630 whole entry, looked up): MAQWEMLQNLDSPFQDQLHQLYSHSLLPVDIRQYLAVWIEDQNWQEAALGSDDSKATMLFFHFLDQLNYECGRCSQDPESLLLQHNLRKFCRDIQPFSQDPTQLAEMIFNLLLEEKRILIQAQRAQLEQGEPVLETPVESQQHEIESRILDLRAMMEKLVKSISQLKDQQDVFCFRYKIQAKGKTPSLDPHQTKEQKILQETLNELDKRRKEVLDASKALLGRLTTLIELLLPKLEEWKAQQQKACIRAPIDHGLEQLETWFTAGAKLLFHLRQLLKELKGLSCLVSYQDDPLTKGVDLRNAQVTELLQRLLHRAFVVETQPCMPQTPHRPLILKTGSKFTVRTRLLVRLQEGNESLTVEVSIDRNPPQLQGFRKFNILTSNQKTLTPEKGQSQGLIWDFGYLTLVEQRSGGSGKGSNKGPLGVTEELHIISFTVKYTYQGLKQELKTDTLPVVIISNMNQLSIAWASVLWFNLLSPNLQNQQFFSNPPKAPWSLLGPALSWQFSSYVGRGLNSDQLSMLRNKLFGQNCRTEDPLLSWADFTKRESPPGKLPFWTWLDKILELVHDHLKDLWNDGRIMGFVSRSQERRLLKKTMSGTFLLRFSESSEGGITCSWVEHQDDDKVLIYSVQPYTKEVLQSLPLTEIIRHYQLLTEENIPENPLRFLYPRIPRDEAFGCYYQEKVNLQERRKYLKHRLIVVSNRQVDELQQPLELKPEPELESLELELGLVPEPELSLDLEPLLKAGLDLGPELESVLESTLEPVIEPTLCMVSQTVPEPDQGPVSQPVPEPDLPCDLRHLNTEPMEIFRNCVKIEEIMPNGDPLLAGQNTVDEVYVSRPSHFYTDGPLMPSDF
inactive: [1] 0.02 | [2] -0.183 | [3] 0.016 | [4] -0.03 | [5] -0.018 | [6] 0.023 | [7] -0.014 | [8] 0.006 | [9] 0.004 | [10] -0.023 | [11] 0.005 | [12] -0.024 | [13] -0.146 | [14] 0.008 | [15] 0.004 | [16] -0.082 | [17] 0.047 | [18] 0.037 | [19] -0.078 | [20] 0.093

STK38 (UniProt Q15208)
UniProt Q15208, sequence (Q15208 whole entry, looked up): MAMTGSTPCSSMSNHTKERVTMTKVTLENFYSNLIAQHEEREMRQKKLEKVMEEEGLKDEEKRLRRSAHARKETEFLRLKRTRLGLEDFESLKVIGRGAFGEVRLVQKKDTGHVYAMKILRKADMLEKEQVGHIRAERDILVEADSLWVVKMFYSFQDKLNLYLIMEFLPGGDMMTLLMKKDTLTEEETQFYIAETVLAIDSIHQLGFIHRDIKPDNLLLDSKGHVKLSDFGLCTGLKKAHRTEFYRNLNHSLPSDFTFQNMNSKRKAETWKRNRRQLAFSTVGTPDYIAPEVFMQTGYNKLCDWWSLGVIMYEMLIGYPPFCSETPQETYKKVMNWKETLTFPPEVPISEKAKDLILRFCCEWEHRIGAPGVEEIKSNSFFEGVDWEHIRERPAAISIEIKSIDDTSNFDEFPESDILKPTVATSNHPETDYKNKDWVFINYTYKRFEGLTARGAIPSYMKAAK
inactive: [1] 0.014 | [2] -0.056 | [5] -0.037 | [6] -0.033 | [7] 0.056 | [8] 0.003 | [9] 0.266 | [10] 0.005 | [11] -0.024 | [12] 0.061 | [13] 0.001 | [14] 0.017 | [15] 0.017 | [16] 0.159 | [17] 0.029 | [18] -0.001 | [19] -0.104 | [20] -0.071
active: [3] 0.912 | [4] 0.502

SLC11A2 isoform 3 (UniProt P49281)
UniProt P49281, sequence (P49281 whole entry, looked up): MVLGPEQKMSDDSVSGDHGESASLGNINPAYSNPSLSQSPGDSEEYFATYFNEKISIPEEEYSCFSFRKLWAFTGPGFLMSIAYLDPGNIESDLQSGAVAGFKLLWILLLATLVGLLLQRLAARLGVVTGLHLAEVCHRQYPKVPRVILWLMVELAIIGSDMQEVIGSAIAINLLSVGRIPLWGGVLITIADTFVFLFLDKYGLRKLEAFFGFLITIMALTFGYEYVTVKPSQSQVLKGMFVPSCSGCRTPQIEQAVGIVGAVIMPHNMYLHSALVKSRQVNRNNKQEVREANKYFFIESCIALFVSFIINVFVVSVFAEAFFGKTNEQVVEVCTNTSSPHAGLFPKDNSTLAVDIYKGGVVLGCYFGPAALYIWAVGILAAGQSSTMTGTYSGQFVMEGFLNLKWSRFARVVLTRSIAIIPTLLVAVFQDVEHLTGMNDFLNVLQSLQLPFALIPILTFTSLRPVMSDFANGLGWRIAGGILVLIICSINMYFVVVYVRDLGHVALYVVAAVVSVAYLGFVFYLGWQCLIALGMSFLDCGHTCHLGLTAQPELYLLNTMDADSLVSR
inactive: [1] -0.032 | [2] -0.047 | [3] 0.031 | [4] -0.001 | [5] -0.008 | [6] 0.063 | [7] -0.027 | [8] 0.128 | [9] 0.021 | [11] 0 | [12] -0.014 | [13] -0.004 | [14] -0.052 | [15] -0.025 | [16] 0.033 | [17] -0.08 | [18] -0.018 | [19] 0.035 | [20] 0.036
active: [10] 0.295

SOAT1 (UniProt P35610)
UniProt P35610, sequence (P35610 whole entry, looked up): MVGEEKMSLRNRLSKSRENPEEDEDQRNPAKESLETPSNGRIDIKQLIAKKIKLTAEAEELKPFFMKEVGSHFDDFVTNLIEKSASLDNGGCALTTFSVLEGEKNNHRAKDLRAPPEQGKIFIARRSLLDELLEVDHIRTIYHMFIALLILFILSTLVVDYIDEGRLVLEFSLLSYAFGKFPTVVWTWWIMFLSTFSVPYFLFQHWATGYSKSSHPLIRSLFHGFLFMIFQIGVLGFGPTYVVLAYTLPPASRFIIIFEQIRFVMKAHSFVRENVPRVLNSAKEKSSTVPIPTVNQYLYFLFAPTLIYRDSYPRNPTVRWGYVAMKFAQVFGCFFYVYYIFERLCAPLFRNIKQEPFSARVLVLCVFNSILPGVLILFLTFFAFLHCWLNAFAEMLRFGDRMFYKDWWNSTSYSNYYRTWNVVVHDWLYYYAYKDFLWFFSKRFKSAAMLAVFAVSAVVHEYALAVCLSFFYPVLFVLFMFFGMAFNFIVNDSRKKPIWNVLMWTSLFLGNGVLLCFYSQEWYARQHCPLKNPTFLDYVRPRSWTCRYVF
inactive: [1] -0.033 | [2] 0.086 | [3] 0.036 | [4] -0.022 | [5] -0.002 | [6] 0.065 | [7] 0.123 | [8] -0.014 | [9] -0.076 | [10] 0.047 | [11] 0.027 | [12] -0.004 | [13] -0.022 | [14] -0.079 | [15] -0.016 | [16] 0.005 | [17] 0.009 | [18] 0.157 | [19] 0.029 | [20] 0.141

SLC27A4 (UniProt Q6P1M0)
inactive: [1] -0.019 | [2] -0.021 | [3] -0.009 | [4] -0.157 | [5] -0.062 | [6] 0.135 | [7] 0.006 | [8] 0.039 | [9] 0.062 | [10] -0.067 | [11] -0.052 | [12] -0.005 | [13] -0.049 | [14] -0.04 | [15] 0.037 | [16] 0.095 | [17] -0.045 | [18] 0.149 | [19] -0.057 | [20] 0.052

TAF9 (UniProt Q16594)
UniProt Q16594, sequence (Q16594 whole entry, looked up): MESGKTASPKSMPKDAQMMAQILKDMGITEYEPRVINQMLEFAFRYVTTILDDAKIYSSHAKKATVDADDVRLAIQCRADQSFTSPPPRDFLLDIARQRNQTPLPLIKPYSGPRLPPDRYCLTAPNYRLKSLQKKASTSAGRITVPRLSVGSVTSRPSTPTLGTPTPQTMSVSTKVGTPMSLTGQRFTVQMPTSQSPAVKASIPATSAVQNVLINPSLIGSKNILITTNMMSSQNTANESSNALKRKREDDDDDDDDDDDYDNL
inactive: [1] 0.032 | [2] -0.026 | [3] 0.014 | [4] -0.03 | [5] -0.004 | [6] 0.099 | [7] -0.041 | [8] 0.004 | [9] 0.038 | [10] 0.084 | [11] -0.06 | [12] -0.018 | [13] -0.004 | [14] 0.188 | [15] 0.084 | [16] -0.002 | [17] 0.156 | [18] 0.001 | [19] 0.018 | [20] -0.057

SSU72 (UniProt Q9NP77)
UniProt Q9NP77, sequence (Q9NP77 whole entry, looked up): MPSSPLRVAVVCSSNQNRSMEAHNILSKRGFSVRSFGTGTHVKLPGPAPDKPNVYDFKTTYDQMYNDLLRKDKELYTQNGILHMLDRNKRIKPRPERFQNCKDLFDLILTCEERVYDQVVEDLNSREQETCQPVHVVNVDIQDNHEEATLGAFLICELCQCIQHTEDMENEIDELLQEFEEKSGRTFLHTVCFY
active: [14] -0.288
inactive: [1] -0.127 | [2] -0.05 | [3] -0.035 | [4] -0.026 | [5] -0.032 | [6] -0.04 | [7] 0.183 | [8] -0.016 | [9] -0.013 | [10] -0.004 | [11] -0.02 | [12] 0.008 | [13] -0.042 | [15] -0.004 | [16] 0.134 | [17] -0.074 | [18] 0.057 | [19] -0.052 | [20] 0.166

SLC25A38 (UniProt Q96DW6)
inactive: [1] -0.062 | [2] 0.014 | [3] -0.049 | [4] 0.074 | [5] 0.06 | [6] -0.038 | [7] 0.321 | [8] 0.044 | [9] 0.097 | [10] 0.094 | [11] -0.093 | [12] -0.026 | [13] -0.044 | [14] -0.072 | [15] 0.173 | [16] -0.055 | [18] -0.024 | [19] -0.025 | [20] 0.112
active: [17] 0.391

SPATS2 (UniProt Q86XZ4)
UniProt Q86XZ4, sequence (Q86XZ4 whole entry, looked up): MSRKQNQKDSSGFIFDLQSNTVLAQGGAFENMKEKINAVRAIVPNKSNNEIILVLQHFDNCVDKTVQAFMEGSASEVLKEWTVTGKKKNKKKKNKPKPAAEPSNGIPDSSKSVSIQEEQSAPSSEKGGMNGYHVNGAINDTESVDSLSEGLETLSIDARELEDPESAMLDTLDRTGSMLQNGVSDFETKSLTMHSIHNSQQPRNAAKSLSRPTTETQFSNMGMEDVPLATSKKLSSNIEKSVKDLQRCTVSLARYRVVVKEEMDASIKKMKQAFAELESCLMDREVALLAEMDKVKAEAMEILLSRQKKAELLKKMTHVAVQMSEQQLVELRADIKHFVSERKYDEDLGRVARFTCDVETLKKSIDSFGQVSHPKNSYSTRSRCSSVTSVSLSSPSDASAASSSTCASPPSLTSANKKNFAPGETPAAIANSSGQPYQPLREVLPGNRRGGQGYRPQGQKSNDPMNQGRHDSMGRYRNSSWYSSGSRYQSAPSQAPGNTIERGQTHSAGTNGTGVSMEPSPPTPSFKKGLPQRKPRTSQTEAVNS
inactive: [1] 0.039 | [2] -0.075 | [3] 0.019 | [4] 0.353 | [5] 0.036 | [6] 0.066 | [7] -0.195 | [8] -0.015 | [9] -0.047 | [10] 0 | [11] 0.027 | [12] -0.119 | [13] 0.09 | [14] -0.016 | [15] 0.048 | [16] 0.145 | [17] -0.062 | [18] -0.126 | [19] -0.206 | [20] -0.164
